Measured values: PubChem BioAssay AID1347414 (National Center for Advancing Translational Sciences (NCATS), 2020)
Records with an inconclusive call do not appear. Activity calls are given as the source filed them. The call rests on the fitted dose curve; in most records, active means well fitted inhibition curve with a large enough effect; inconclusive means small, poorly fitted or top-dose-only effect; inactive means no such curve, though single readings can be large or run the other way.
Potency means the concentration at half of the fitted maximal effect.

Assay: qHTS to identify inhibitors of the type 1 interferon - major histocompatibility complex class I in skeletal muscle: Secondary screen by immunofluorescence; further: nearly all actives have a fitted effect of over 70% in size
Conditions: C25cl48 myoblasts, IFN-b induced HLA-ABC immunofluorescence, 24 h; series mostly up to 49.8 µM
Outline: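 Immortalized human myoblasts C25cl48 were stimulated with 4.0 ng/ml IFN-beta and exposed to an 11-point 1:3 compound titration, top 50 uM, for 24 h at 37 C. They were then fixed and immunostained for HLA-ABC, and quantified by laser scanning cytometry.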
With `CN(C)c1ccc(C(=O)NCCCCCCC(=O)NO)cc1` the Potency was 647 nM (active). With `O=C(NC1CCNCC1)c1[nH]ncc1NC(=O)c1c(Cl)cccc1Cl` the Potency was 258 nM (active). In the case of `Nc1ccccc1NC(=O)c1ccc(CNc2nccc(-c3cccnc3)n2)cc1`, the Potency is reported as 3240 nM (active). For `Cn1cc(CNCC2CCN(c3ncc(C(=O)NO)cn3)CC2)c2ccccc21`, the Potency was 9.1 nM (active). For `NC(=O)Nc1sc(-c2ccc(F)cc2)cc1C(N)=O`, the Potency was 1450 nM (active). For `CCc1c2c(nc3ccc(O)cc13)-c1cc3c(c(=O)n1C2)COC(=O)[C@]3(O)CC`, the Potency was 2570 nM (active). For `CC(=O)NCC(=O)N1[C@@H]2CC[C@H]1c1ccc(Nc3ncc(C(F)(F)F)c(NC4CCC4)n3)cc12`, the Potency was 14500 nM (active). With `CCC(=C/[C@H](C)C/C=C/C(C)=C/[C@@H](C)C(=O)[C@@H](C)[C@H](O)[C@@H](C)C/C(C)=C/C(=O)O)/C=C/[C@@H]1OC(=O)C=C[C@@H]1C` the Potency was “inactive”. In the case of `COc1cc2c(cc1-c1c(C)noc1C)ncc1[nH]c(=O)n([C@H](C)c3ccccn3)c12`, the Potency is reported as 4080 nM (active). In the case of `COc1cccc2c1C(=O)c1c(O)c3c(c(O)c1C2=O)C[C@@](O)(C(C)=O)C[C@@H]3O[C@H]1C[C@H](N)[C@H](O)[C@H](C)O1`, the Potency is reported as 458 nM (active). For `Cc1cc(O)c(-c2ccc([C@@H](C)CN(C)C)cc2)c2c1[nH]c(=O)c1sccc12`, the Potency was 81.4 nM (active). For `Cc1cc2c(cc1CC(=O)c1sccc1S(=O)(=O)Nc1onc(C)c1Cl)OCO2`, the Potency was “inactive”. In the case of `CC1=C(CO)C(=O)O[C@@H]([C@@H](C)[C@H]2CC[C@H]3[C@@H]4C[C@H]5O[C@]56[C@@H](O)C=CC(=O)[C@]6(C)[C@H]4CC[C@]23C)C1`, the Potency is reported as 726 nM (active). With `Cc1ccc([N+](=O)[O-])cc1S(=O)(=O)N(C)/N=C/c1cnc2ccc(Br)cn12` the Potency was 162 nM (active). In the case of `O=C(/C=C\n1cnc(-c2cc(C(F)(F)F)cc(C(F)(F)F)c2)n1)NNc1cnccn1`, the Potency is reported as 324 nM (active). With `COc1cccc2c1C(=O)c1c(O)c3c(c(O)c1C2=O)C[C@@](O)(C(=O)CO)C[C@@H]3O[C@H]1C[C@H](N)[C@@H](O)[C@H](C)O1` the Potency was 914 nM (active). With `CC(C)(C)c1cnc(CSc2cnc(NC(=O)C3CCNCC3)s2)o1` the Potency was 289 nM (active). For `OC1CCC(Oc2cccc3cnc(Nc4ccc5nc[nH]c5c4)nc23)CC1` (configuration not stated), the Potency was 1020 nM (active). With `CCc1c(-c2ccccc2C)nc2c(C#N)c[nH]n2c1=O` the Potency was “inactive”. In the case of `CC[C@H]1CN2CCc3cc(OC)c(OC)cc3[C@@H]2C[C@@H]1C[C@H]1NCCc2cc(OC)c(OC)cc21`, the Potency is reported as 129 nM (active). With `COCCN1CCN(Cc2ccc(-c3n[nH]c4c3C(=O)c3c(NC(=O)NN5CCOCC5)cccc3-4)cc2)CC1` the Potency was 51.4 nM (active). For `O=C1CN2Cc3c(ccc(Cl)c3Cl)N=C2N1`, the Potency was “inactive”. In the case of `O=C(Nc1nc2cccc(-c3ccc(CN4CCS(=O)(=O)CC4)cc3)n2n1)C1CC1`, the Potency is reported as 1820 nM (active). For `COC1CC(C(=O)c2ccc3c(N)ncc(-c4ccc(-c5cnn(C)c5)cc4)c3n2)C1` (configuration not stated), the Potency was “inactive”. With `OCCCNc1cc(-c2ccnc(Nc3cccc(Cl)c3)n2)ccn1` the Potency was 81.4 nM (active). With `O=C(Nc1cn[nH]c1-c1nc2ccc(CN3CCOCC3)cc2[nH]1)NC1CC1` the Potency was 2890 nM (active). With `CCC[C@H](NC(=O)/C(C#N)=C/c1cccc(Br)n1)c1ccccc1` the Potency was 6470 nM (active). In the case of `CN(Cc1ccc(/C=C/C(=O)NO)cc1)CC12CC3CC(CC(C3)C1)C2`, the Potency is reported as 72.6 nM (active). For `O=C1NC(=O)[C@@H](c2c[nH]c3ccccc23)[C@H]1c1cn2c3c(cccc13)CCC2`, the Potency was “inactive”. With `CCCCC(=O)O[C@]1(C(=O)CO)[C@@H](C)C[C@H]2[C@@H]3CCC4=CC(=O)C=C[C@]4(C)[C@@]3(F)[C@@H](O)C[C@@]21C` the Potency was “inactive”. With `N#CC[C@H](C1CCCC1)n1cc(-c2ncnc3[nH]ccc23)cn1` the Potency was 458 nM (active). With `CN1CCN(Cc2ccc(NC(=O)Nc3ccc(Oc4cc(NC(=O)C5CC5)ncn4)cc3)cc2C(F)(F)F)CC1` the Potency was 64.7 nM (active). With `COc1ccc(-c2nc(N3CCOCC3)c3sc(CN(C)c4ncc(C(=O)NO)cn4)cc3n2)cn1` the Potency was 5.8 nM (active). For `O=c1[nH]c2cc(Cl)ccc2c(O)c1-c1ccc(Oc2ccccc2)cc1`, the Potency was “inactive”. In the case of `CS(=O)(=O)N1CCC(NC(=O)c2[nH]ncc2NC(=O)c2c(Cl)cccc2Cl)CC1`, the Potency is reported as 1450 nM (active). With `Cc1cc(O)c(-c2ccc([C@@H](C)CN)cc2)c2c1[nH]c(=O)c1sccc12` the Potency was 18.2 nM (active). For `CC[C@@]1(O)C(=O)OCc2c1cc1n(c2=O)Cc2cc3c(CN(C)C)c(O)ccc3nc2-1`, the Potency was 7260 nM (active).
